The list is not random: actives were taken first. Their share in the collection is about 11%.
AmpC no deterg – qHTS Inhibitors of AmpC Beta-Lactamase (assay without detergent). P00811. AmpC nitrocefin hydrolysis, absorbance 480 nm, 0.0001% Triton. Potency, µM (highest dose often 57.1 µM), hits mostly inhibitors. 0.52% of 330,000 active. AID 485341, 2010; further: nearly all actives have a fitted effect of over 20% in size
Target sequence (P00811 whole entry, looked up): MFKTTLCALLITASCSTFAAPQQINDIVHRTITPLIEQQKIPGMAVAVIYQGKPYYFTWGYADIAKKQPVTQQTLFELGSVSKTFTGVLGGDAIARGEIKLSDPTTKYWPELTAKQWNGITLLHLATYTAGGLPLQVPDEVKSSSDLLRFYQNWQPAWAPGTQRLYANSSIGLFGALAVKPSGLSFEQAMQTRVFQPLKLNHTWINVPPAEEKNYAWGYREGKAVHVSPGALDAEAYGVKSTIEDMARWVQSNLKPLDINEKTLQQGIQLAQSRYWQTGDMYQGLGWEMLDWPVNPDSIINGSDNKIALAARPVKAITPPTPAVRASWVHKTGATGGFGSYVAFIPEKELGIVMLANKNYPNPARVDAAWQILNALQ
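AmpC (5.3 nM in the dispensed reagent) in 20 mM phosphate pH 7.0 with 0.01% (detergent screen) or 0.0001% Triton X-100 was preincubated with compounds for 15 min at room temperature. Nitrocefin was then added from an 800 uM solution, and hydrolysis was followed at 480 nm.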
Pf growth 48h – Primary qHTS for delayed death inhibitors of the malarial parasite plastid, 48 hour incubation; AID 504832, 2011; P. falciparum luciferase growth in erythrocytes, 48 h; 5.9% of 310,000 active; Potency, µM (titrated, usually from 28.7 µM), hits mostly inhibitors
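A one-generation exposure of luciferase-tagged malaria parasites in RPMI 1640/Albumax erythrocyte culture, 37 C and 5% CO2. Inhibition is inferred from decreased luminescence after adding detection reagent.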
AMA1 RON2 block – qHTS for Inhibitors of AMA1-RON; Towards Development of Antimalarial Drug Lead: Primary Screen; Plasmodium falciparum AMA1 (3D7) - RON2 peptide interaction; AlphaScreen AMA1-biotinylated RON2 peptide binding; Potency, µM (doses to about 58.2 µM), actives largely listed as inhibitors; 0.2% of 360,000 active; AID 720542, 2013; further: nearly all actives have a fitted effect of over 45% in size
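AMA1 (3D7) with his tag at 25 nM final met compounds first, then biotinylated RON2 peptide at 25 nM; detection used donor plus acceptor beads, 10 µg/mL apiece, read by AlphaScreen after 30 min at room temperature.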
HCV inhibitor – qHTS Assay for Inhibitors of Hepatitis C Virus (HCV); Potency, µM (highest dose often 41.8 µM), most hits filed as inhibitors; Huh7.5.1 HCVcc-Cre infection, luciferase reporter, 44 h; 3.4% of 340,000 active
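Seed cells (1,000/well) for 4 h; treat with compound and infect with HCVcc-Cre, moi about 0.5. Incubate 44 h, then detect luciferase activity.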
Pf growth 96h – Primary qHTS for delayed death inhibitors of the malarial parasite plastid, 96 hour incubation; P. falciparum luciferase reporter growth, 96 h; Potency, µM (top dose mostly 28.7 µM), most hits filed as inhibitors; 6.9% of 320,000 active
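Plates of compound plus infected erythrocytes (2% hematocrit, 0.05% parasitemia final) incubate 96 hours, 37 C, 5% CO2. Detection reagent added; reduced luminescence from the parasites' luciferase reporter flags inhibition.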
AmpC detergent – qHTS Inhibitors of AmpC Beta-Lactamase (assay with detergent) | Potency, µM (titrated, usually from 114 µM), actives largely listed as inhibitors | AmpC hydrolysis of nitrocefin, absorbance 480 nm, 0.01% Triton | 0.041% of 370,000 active | P00811 | AID 485294, 2010; further: nearly all actives have a fitted effect of over 25% in size
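AmpC (5.3 nM in the dispensed reagent) in 20 mM phosphate pH 7.0 with 0.01% (detergent screen) or 0.0001% Triton X-100 was preincubated with compounds for 15 min at room temperature. Nitrocefin was then added from an 800 uM solution, and hydrolysis was followed at 480 nm.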
A number is an active result; - = inactive; ? = inconclusive; . = no result given; [ ] = another dose, or the depositor's remark. The call rests on the fitted dose curve; in most records, active means well fitted curve in the direction sought with a large enough effect; inconclusive means small, poorly fitted or top-dose-only effect, or another doubt; inactive means no such curve, though single readings can be large; an effect the other way counts as inactive or inconclusive.

SMILES	AmpC no deterg	Pf growth 48h	AMA1 RON2 block	HCV inhibitor	Pf growth 96h	AmpC detergent
C[C@@H]1C=CC(=O)O[C@@H]1c1ccc(C(F)(F)F)cc1	-	?	.	.	2.3µM	?
CC(C)N(Cc1ccccc1)C(=O)CCS(=O)(=O)c1cc2c(cc1Cl)NC(=O)CO2	.	.	.	.	.	-
CC(C)C1C(=O)Nc2ccc(S(=O)(=O)NCc3ccc(Cl)cc3)cc21 (stereo not drawn)	.	.	.	.	.	-
COc1ccccc1-c1oc2ccccc2c1C#CCCO	-	-	-	14µM	?	-
O=C(NCC(O)c1ccccc1)c1ccc(Cl)c(S(=O)(=O)N2CCCCC2)c1 (stereo not drawn)	-	?	-	10µM	-	-
Cc1ccc(-c2cn(-c3cccc(Cl)c3)c(S(=O)(=O)CC(=O)Nc3cccc(C)c3)n2)cc1	.	.	.	.	.	-
Cc1ccc(N(C(=O)c2snc(C(N)=O)c2N)C(C(=O)NCC2CCCO2)c2ccc(C)o2)c(C)c1 (stereo not drawn)	-	?	-	?	?	-
COc1ccc2c(c1)c(/C=C/c1cc[n+](C)cc1)cn2C	-	1.2µM	-	-	0.37µM	-
O=C(Cc1cccs1)Nc1cccc(-c2nc3cc4ccccc4cc3[nH]2)c1	-	-	-	11µM	-	-
O=C(O)c1cccc(NC(=O)c2cc3cc(Br)cc(Br)c3oc2=O)c1	.	.	.	.	.	-
CCOC(=O)C1=CN(Cc2cccc(F)c2)S(=O)(=O)NC1c1cccc(OC)c1 (stereo not drawn)	-	.	-	-	.	.
COc1ccccc1C(=O)N1c2ccccc2C(C)(c2ccc(Cl)cc2)CC1(C)C (stereo not drawn)	.	.	.	.	.	-
CCn1nnc2cc(C(=O)Nc3ccc(C)c(Cl)c3)ccc21	.	.	.	.	.	-
CCCOC(=O)c1ccc(Oc2cn[nH]c2-c2ccc(OCC)cc2O)cc1	-	4.65µM	-	?	.	-
COc1ccc(-c2cc(-c3ccc(OC)cc3)nc(-c3ccc4c(c3)NC(=O)CO4)c2)cc1	-	?	-	-	.	-
Cc1ccc(NC2CCCN(C(=O)c3ccccc3-c3ncc[nH]3)C2)cc1C (stereo not drawn)	-	-	-	-	-	-
COc1ccc(C(C(=O)NCc2ccccc2)N(C(=O)Cn2nnc3ccccc32)c2ccc(OC)cc2)cc1 (stereo not drawn)	.	.	.	.	.	-
COc1cccc(-c2cc(C(=O)Nc3ccncc3)c3ccccc3n2)c1	-	0.74µM	-	?	?	-
COc1ccccc1NC(=O)c1cc2ccccc2o1	-	-	-	?	5.2µM	-
O=C1c2cccc3c([N+](=O)[O-])ccc(c23)C(=O)N1c1ccc(Cl)cn1	-	-	-	10µM	-	-
O=C(NCc1ccccc1Cl)C1CCN(C(=O)N2CCOc3ccccc32)CC1	.	.	.	.	.	-
CC1CCCCC1NS(=O)(=O)c1ccc(S(=O)(=O)N2CCN(CCC#N)CC2)cc1 (stereo not drawn)	45µM	13µM	-	-	-	?
Cc1ccc2c(Sc3ccccc3)c(C(=O)NCc3ccccc3F)[nH]c2c1	.	.	.	.	.	-
COC(=O)c1cc(CNC(=O)c2ccc(S(=O)(=O)N(C)c3ccccc3)cc2)ccc1OC	-	3.7µM	-	3.98µM	11.7µM	-
Cc1ccc(C)c(CN2C(=O)c3ccccc3Sc3ccc(C(=O)NCc4ccc5c(c4)OCO5)cc32)c1	.	.	.	.	.	-
SMILES	AmpC no deterg	Pf growth 48h	AMA1 RON2 block	HCV inhibitor	Pf growth 96h	AmpC detergent
CCN(CC)CCOc1ccccc1C(=O)CCc1ccccc1	.	-	.	.	?	.
COc1c(C(=O)Nc2ccc(CN3CCOCC3)cc2)cc2ccccc2c1Br	-	-	-	13µM	-	-
COc1cc(C)nc(N2CCC(C(N)=O)CC2)n1	-	-	-	-	9.28µM	-
Cc1ccc(-c2cc(C)nc3ncnn23)cc1	-	.	-	-	11.7µM	-
Cc1ccc(Cn2nc(C)c(NC(=O)CCCn3nc([N+](=O)[O-])c(Cl)c3C)c2C)cc1	-	-	-	-	-	?
Cc1ccc(N(CC(=O)Nc2ccccc2C(=O)NCc2ccco2)S(=O)(=O)c2ccccc2)cc1C	-	10.4µM	-	?	.	?
CN(N=Nc1cccc([N+](=O)[O-])c1)c1cccc([N+](=O)[O-])c1	-	-	-	?	-	-
CC(C)(C)c1ccc(OCCCC(=O)Nc2cccc(S(=O)(=O)N3CCOCC3)c2)cc1	-	?	-	?	?	-
Cc1ccc(CNC(=O)C23CN(Cc4ccccc4)CC2C(c2ccc([N+](=O)[O-])cc2)=NO3)o1 (stereo not drawn)	-	?	-	-	?	-
O=C([C@H](Cc1ccccc1)NS(=O)(=O)c1ccc(Cl)cc1)N1CC[C@@]2(O)CCCC[C@H]2C1	-	13.1µM	-	-	?	-
CCN(C(=O)c1cnc(NC(C)C)cc1C(F)(F)F)c1ccc(Cl)cc1Cl	-	2.9µM	-	10µM	12µM	-
COC(=O)c1cc(CNC(=O)c2sccc2-c2ccccc2)ccc1OC	-	-	-	11.2µM	-	-
CCN1CCN(C2=C(NS(=O)(=O)c3ccccc3)C(=O)c3ccccc3C2=O)CC1	-	5.86µM	-	11.2µM	2.94µM	-
Cc1ccccc1C(=O)NC(CC(C)C)C(=O)OCC(=O)c1c(N)n(C)c(=O)n(C)c1=O (stereo not drawn)	-	1µM	-	-	?	-
O=S(=O)(c1ccc2c(c1)nc(COc1ccc(Cl)cc1)n2CC1CCCO1)N1CCOCC1 (stereo not drawn)	-	?	-	-	12µM	-
CC(NC(=O)Cn1c(-c2cccs2)cc2cc(F)ccc21)c1ccccc1 (stereo not drawn)	.	.	.	.	.	-
CCOC(=O)C1CCN(S(=O)(=O)c2cc(-c3onc(C)c3C)ccc2C)CC1	.	.	.	.	.	-
COCCNc1ccc(-c2nc(-c3ccccn3)no2)cc1[N+](=O)[O-]	.	.	.	.	.	-
CCCCN(Cc1ccco1)S(=O)(=O)c1csc(C(N)=O)c1	-	-	-	-	9.3µM	?
COC(=O)C(C)NC(=O)C(C)NC(=O)OCc1ccccc1 (stereo not drawn)	-	-	-	-	.	?
